High-throughput results: PubChem, The Scripps Research Institute Molecular Screening Center
TTR transcr act = increases transthyretin transcription; activation, % at 16.7 µM; AID 1117267; 92,000 compounds, 1.3% hits; SH-SY5Y TTR promoter Gaussia luciferase, luminescence; 100% = recombinant luciferase protein wells;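 active = activation above the mean of all tested compounds plus 3 SD, cut at about 9.5% in these data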;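 note: cells exposed to compounds for one day before reading; 0% = median of all test compound wells on the plate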
HuH7 TTR inh = counter-screen for TTR activators: TTR transcription inhibitors in HuH7 cells; shares compounds with TTR transcr act; HuH7 TTR promoter-Gaussia luciferase reporter, luminescence; inhibition, % at 16.7 µM; 1,100 compounds, 4% hits; AID 1117279;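 active = average inhibition above the solvent-only control wells' mean plus 3 SD, cut at about 15% in these data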;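 note: 0% = cells with DMSO only and 100% = cells with inhibitor control FD; inhibitors lower well luminescence so higher value means more inhibition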
TTR up confirm = human TTR transcription activation, confirmation; shares compounds with TTR transcr act; SHSY5Y TTR promoter Gaussia luciferase, luminescence; 100% = purified Lucia enzyme wells, no cells; activation, % at 16.7 µM; 1,100 tested, under 10 active; AID 1117280;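 active = mean activation above a set limit taken from the earlier primary screen, cut at about 11% in these data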;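 note: 0% = DMSO-treated cells and 100% = recombinant Lucia luciferase without cells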
Numbers without * were called inactive. The full list was thinned out, with hits kept by preference.

SMILES	TTR transcr act	others
COc1cc(/C=C/C(=O)O)cc(S(=O)(=O)NNC(=O)c2cc(C)oc2C)c1OC	4
COc1cccc(NC(=S)N(Cc2cccc(Br)c2)CC2CCC(C(=O)O)CC2)c1 (configuration not stated)	1
CCN(C(=O)c1ccc(Cl)c([N+](=O)[O-])c1)c1ccccc1	1
Cc1cccc(C(=O)N(Cc2nc3ccccc3c(=O)[nH]2)C2CCCC2)c1	-3
C[C@H](CO)N1C[C@H](C)[C@H](CN(C)C(=O)c2ccncc2)OCc2cnnn2CCCC1=O	18*	HuH7 TTR inh=-8;TTR up confirm=0
COc1ccc(CCNC(=O)c2c(N)[nH]c(C(=O)c3ccccc3)c2-c2ccc(N(C)C)cc2)cc1	-2
CC1CCN(C(=O)Cn2c(=O)c3cccn3c3ccccc32)CC1	1
O=S(=O)(c1ccc(Cl)nc1)N1CCN(Cc2ccc3c(c2)OCO3)CC1	-1
S=C(NCc1cccs1)Nc1cccc2ccccc12	1
COc1ccc2oc(=O)c(C(=O)Nc3ccccc3O)cc2c1	-3
CCCCCCCCN1C(=O)[C@H](CC(=O)NCCCN2CCCC2=O)C[C@@]2(C(=O)OC)CC(C)(C)CC=C12	4
COC(=O)c1ccc(Cn2ccc3ccc(-c4ccc5ccn(C(=O)c6cccc(OC)c6)c5c4)cc32)cc1	2
O=C(NN1C(=O)C2CC=C(Cl)CC2C1=O)c1ccncc1 (configuration not stated)	12*	HuH7 TTR inh=2;TTR up confirm=-1
COC(=O)CSc1ccc(C#N)c(SCC(=O)OC)c1	1
CCCCNC(=O)C1C(c2ccc(C(F)(F)F)cc2)=Nc2ccccc2N1C(=O)c1ccc2nc(C)[nH]c2c1 (configuration not stated)	0
CCc1ccc(/C=N\n2cnnc2)cc1	-2
CC(=O)Nc1ccc(NC(=O)Cn2ccc([N+](=O)[O-])n2)cc1	1
CC=Cc1cc(OC)c2c(c1)C(C)C(c1ccc(O)c(OC)c1)O2 (configuration not stated)	5
O=C1c2ccccc2C(O)N1c1ccccc1 (configuration not stated)	0
CCS(=O)(=O)c1nc(S(=O)(=O)c2ccc(C)cc2)c(N2CCC3(CC2)OCCO3)s1	2
O=C(Nc1c(F)c(F)c(F)c(F)c1F)OC[C@@H]1CSCCS(=O)(=O)N1	-1
Cc1ccc(OCC(=O)NC(=S)Nc2cccc(NC(=O)c3ccccc3)c2)cc1	-1
CCOCCCNC(=O)c1cccc(OC2CCN(S(C)(=O)=O)CC2)c1	-1
Cc1oc(-c2ccccc2)nc1CSc1nc2c(c(=O)[nH]1)CCC2	14*	HuH7 TTR inh=-32;TTR up confirm=0
Cc1ccccc1C(=O)NCC(=O)NNC(=O)c1cccc(Cl)c1	19*	HuH7 TTR inh=-12;TTR up confirm=0
SMILES	TTR transcr act	others
COc1ccc(S(=O)(=O)NCC2CCCO2)cc1NC(=O)c1ccccc1F (configuration not stated)	0
CN1CCN([C@@H]2CS(=O)(=O)N[C@H]2COCc2ccccc2)CC1	0
CCCCN1CC(N2CCN(C)CC2)CS1(=O)=O (configuration not stated)	-1
COc1cccc(NC(=O)CN(C)C(=O)c2ccc(NS(=O)(=O)c3ccc(F)cc3)cc2)c1	0
Cn1c(=O)c2c(O)c([N+](=O)[O-])c(=O)n(C)c2n(C)c1=O	2
O=C(OCc1cn([C@@H]2C[C@H](c3ccc(Cl)cc3)N(C(=O)C3CCCCC3)C[C@H]2O)nn1)c1ccccc1	-1
CCOC(=O)C1=C(C)NC(C)=C(C(=O)OC)C1c1ccco1 (configuration not stated)	12*	HuH7 TTR inh=-22;TTR up confirm=2
O=S1(=O)CCOCC(CO)N1Cc1cccc(Br)c1 (configuration not stated)	1
COc1ccc(C(=O)C2CCCN(C(=O)c3ccccc3C(C)=O)C2)cc1F (configuration not stated)	-1
CN(C)c1ccc(C(C(=O)NC2CCCCC2)N(Cc2ccco2)C(=O)c2snc(C(N)=O)c2N)cc1 (configuration not stated)	11*	HuH7 TTR inh=7;TTR up confirm=-1
COC(=O)Cn1cc(C(=O)OC)c2ccccc21	-1
CCCC(=O)NC(c1ccc(OCC)cc1)c1ccc(OC)c(OC)c1 (configuration not stated)	-1
CCCCN(C(=O)CSCC(=O)Nc1ccc(C)cc1)c1c(N)n(CCCC)c(=O)[nH]c1=O	-1
Cc1cc(C(=O)NC2CCCN(Cc3ccccc3F)C2)n[nH]1 (configuration not stated)	1
Cc1cccc(C)c1NC(=O)c1ccc(OCc2c(C)noc2C)cc1	-1
CN(C)CCC1CCN(c2cc(C#N)c(C#N)cc2[N+](=O)[O-])CC1	8
O=[N+]([O-])c1cccc(-c2ccc3nnc(SCc4cccnc4)n3n2)c1	2
COc1ccc(CCNC(=O)c2ccccc2Cl)cc1OC	0
CCc1cc(C(=O)OC)c(NC(=O)CSc2nccn2C)s1	2
CCC1(C)Cc2sc3c(=O)[nH]c(=S)[nH]c3c2CO1 (configuration not stated)	18*	HuH7 TTR inh=-10;TTR up confirm=0
CC1(C)O[C@@H](CC(=O)O)[C@]23CO[C@H](C(=O)[C@]4(C)C2CC[C@@]2(C)[C@H](c5ccoc5)OC(=O)C5O[C@]524)[C@@H]13 (some centres not stated)	22*	HuH7 TTR inh=-2;TTR up confirm=1
N#Cc1ccc(Oc2ccc(/C=N/O)cn2)cc1	81*	HuH7 TTR inh=0;TTR up confirm=-1
CC(C)c1ccc2[nH]c(O)c(N=NC(=O)c3ccc(CSc4nncn4C)cc3)c2c1	9
O=C(NC1CCCCC1)C12CC3CC(C1)CC(n1cncn1)(C3)C2	13*	HuH7 TTR inh=-5;TTR up confirm=0
O=C(CN1CCN(CC(=O)Nc2ccc(Cl)cc2)CC1)Nc1ccc(F)cc1	11*	HuH7 TTR inh=-1;TTR up confirm=0
SMILES	TTR transcr act	others
Fc1ccccc1COc1ccc2ccccc2c1CNc1nn[nH]n1	0
COc1ccc(C(=O)C2CCCN(C(=O)c3cccc(N(C)C)c3)C2)cc1OC (configuration not stated)	12*	HuH7 TTR inh=-12;TTR up confirm=0
COc1ccc(/C=C/C(=O)N(C)Cc2cccs2)cc1S(=O)(=O)N1CCOCC1	-1
Cc1cc(C)cc(OCC(=O)O/N=C(\N)c2ccccn2)c1	1
O=C(OCC(=O)N1N=C(c2ccc(Cl)cc2)CC1c1ccco1)c1cccnc1 (configuration not stated)	-1
CSCCC(NC(=O)C1CCC(C)CC1)C(=O)O (configuration not stated)	58*	HuH7 TTR inh=7;TTR up confirm=3
O=C1[C@H]2[C@@H](/C=C/c3ccccc3)N3C(=O)CN(CCO)C(=O)[C@@]3(Cc3ccccc3)[C@H]2C(=O)N1c1ccccc1	0
CN(C(=O)COC(=O)c1c2c(nc3ccccc13)CCCC2)c1c(N)n(Cc2ccccc2)c(=O)[nH]c1=O	0
COc1ccc(OCCNS(=O)(=O)c2ccccc2)cc1	2
COC(CN(C)S(=O)(=O)c1cc2c3c(c1)CCN3C(=O)CC2)OC	0
COC(=O)[C@]12C[C@H](CC(=O)N3CCN(C(=O)C4CC4)CC3)C(=O)N(CCc3ccc(OC)c(OC)c3)C1=C[C@H](C(C)C)O[C@@H]2C1CC1	6
O=C(C[C@H]1C[C@@H]2c3cc(NC(=O)c4ccc5c(c4)OCO5)ccc3O[C@@H]2[C@H](CO)O1)NCc1cc(F)ccc1F	17*	HuH7 TTR inh=-15;TTR up confirm=2
O=C(CCc1nnc(CCCc2ccccc2)o1)NCCN1CCOC1=O	1
O=S(=O)(NCc1cccs1)NCc1ccccc1F	4
O=C(NNC(=O)c1ccc(Cl)cc1Cl)c1csc(-c2cccnc2)n1	-3
COc1ccc(S(=O)(=O)N2CCC[C@H]2C(=O)NCc2ccc(Cl)cc2)cc1	2
COc1ccc(-c2cc(C(F)(F)F)n3nc(C(=O)O)nc3n2)cc1	-1
CCc1ccccc1NC(=O)CN1CCN(C(=O)CN2C(=O)NC3(CCCC3)C2=O)CC1	1
Cc1ccc(NS(=O)(=O)c2ccc(NC(=O)C(C)Sc3ccc(Cl)cc3)cc2)c(C)c1 (configuration not stated)	-1
CCOC(=O)C1CCN(C(=O)/C=C/c2ccc(S(=O)(=O)N3CCOCC3)cc2)CC1	0
O=C(NCc1ccncc1)[C@@H]1CCCN1C(=O)[C@H]1CCCN1C(=O)c1c(F)cccc1F	0
CC(NC(=O)C1CCN(CCOc2ccc(Cl)cc2)CC1)c1cccc2ccccc12 (configuration not stated)	3
